According to ChEMBL document CHEMBL3988442, “University of Dundee, Small-Polar-MMV Screening Library” (2021):

Key:
[1] = molecular target: T1, Aspartate--tRNA(Asp/Asn) ligase (Mycobacterium tuberculosis (strain ATCC 25618 / H37Rv)) (UniProt P9WFW3); assay: Assay for Asp RNA synthetase-1 from Mycobacterium tuberculosis; format: functional; design: scale not given: direction of the effect not stated beside the values; conditions: 30 µM; further: in the data most compounds retested in dose-response had high values
T1 sequence (whole entry): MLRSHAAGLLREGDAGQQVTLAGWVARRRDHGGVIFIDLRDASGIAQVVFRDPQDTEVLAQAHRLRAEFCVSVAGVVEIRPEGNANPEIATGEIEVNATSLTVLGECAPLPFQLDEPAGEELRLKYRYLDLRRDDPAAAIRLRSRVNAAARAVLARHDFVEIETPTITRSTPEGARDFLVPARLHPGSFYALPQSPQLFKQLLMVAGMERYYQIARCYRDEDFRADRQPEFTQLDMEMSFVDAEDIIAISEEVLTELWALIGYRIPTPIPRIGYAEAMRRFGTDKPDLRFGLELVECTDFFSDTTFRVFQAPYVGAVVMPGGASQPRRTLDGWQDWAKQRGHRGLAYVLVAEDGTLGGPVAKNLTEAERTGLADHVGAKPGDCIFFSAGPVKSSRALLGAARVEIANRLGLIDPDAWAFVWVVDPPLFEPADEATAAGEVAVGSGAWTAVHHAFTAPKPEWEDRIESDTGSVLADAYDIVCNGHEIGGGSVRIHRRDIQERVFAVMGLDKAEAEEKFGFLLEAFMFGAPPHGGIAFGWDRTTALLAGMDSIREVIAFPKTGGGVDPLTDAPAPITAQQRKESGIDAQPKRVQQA

[2] = molecular target: Shiga toxin 2 (Escherichia coli O157:H7) (UniProt P09385+P09386); assay: E. coli 0.157:H7 Shiga Toxin SOP - stx2 screening assay; format: functional; design: scale not given: direction of the effect not stated beside the values; conditions: 30 µM

| SMILES | Percent Effect [1] [%] | Percent Effect [2] [%] |
| --- | --- | --- |
| O=C(c1cccs1)N1C[C@H]2CC[C@@]3(N=C(c4ccccc4)NC3=O)[C@H]2C1 | -3.42 | -42.8 |
| CCn1nc(C)c2nnn(CC(=O)Nc3c(C)cccc3C)c(=O)c21 | -2.79 | -11.8 |
| Cc1nn(C)c(C)c1NC(=O)CN1CCc2c(nc(C(C)C)n2C)C1 | -0.413 | 5.73 |
| CC(NC(=O)NCc1cccc(N2CCCC2=O)c1)c1ccccc1 (centres undefined) | -1.99 | 21.2 |
| CCNC(=O)N1CCCC(c2noc(CC)n2)C1 (centres undefined) | -2.74 | 17.9 |
| CS(=O)(=O)NC1CCN(C(=O)NCCc2ccccc2F)CC1 | -3.88 | -19.2 |
| Fc1cc(CNCc2ccc3c(c2)CCO3)ccc1N1CCOCC1 | -1.01 | -16.1 |
| CC(=O)N1CCC2(CC1)COCCN2Cc1ccc(F)cc1 | -4.11 | -2.06 |
| Cc1nn(C)c(C)c1CNCc1ccc(N2CCOCC2)nc1 | 2.11 | -24.1 |
| CN(C)C(=O)[C@@H]1CCO[C@@H]2CCN(CCc3ccccc3)C[C@@H]21 | -3.08 | 1.17 |
| Cn1cc(N2CCC3(CCN(S(=O)(=O)C4CC4)C3)C2=O)cn1 (centres undefined) | -3.64 | -21.1 |
| c1cnc(-c2nc(CN3CCOC(Cn4cncn4)C3)cs2)nc1 (centres undefined) | 9.26 | 18.3 |
| Cc1cc(C)n(CC2CN(CCOc3cccc(C#N)c3)CCO2)n1 (centres undefined) | 4.21 | 33 |
| COc1cc2cc(C(=O)O)n(C)c2c(OC)c1OC | -3.95 | 1.12 |
| CN1CCN(CC2CC2)C(=O)c2cnc(N3CCCCC3)nc21 | 3.69 | -8.64 |
| Cc1noc(C)c1CCC(=O)N1CCCN(Cc2cscn2)CC1 | -0.789 | 27.4 |
| Nc1nc2c(c(=O)[nH]1)CCN(C(=O)c1cccc3nccnc13)C2 | 6.9 | -31.4 |
| Cc1cc(F)cc(S(=O)(=O)NCCCN2CCC(O)CC2)c1 | 4.04 | -67.2 |
| Cn1ccc(C(=O)NCc2cccc(N3CCCCC3=O)c2)cc1=O | 0.417 | -29.6 |
| CCn1cnnc1CNC(=O)c1ccc(Cl)cc1F | 1.24 | -53.7 |
| O=C(Cc1ccc(F)cc1)N1CCCCC1c1ccn2ccnc2n1 (centres undefined) | -3.71 | 6.23 |
| CCn1cnnc1C1CCN(C(=O)c2ccc(Cl)s2)CC1 | -0.371 | -7.76 |
| CC(=O)Nc1ncc(S(=O)(=O)Nc2ccc(F)cc2F)s1 | 2.53 | -38.5 |
| O=C(Cc1ccc2c(c1)CCC2)NCCNc1ncccn1 | -1.71 | 7.96 |
| COCC1CC2(CCN(C(=O)c3cccc(C)c3)CC2)CO1 (centres undefined) | -0.131 | -2.68 |
| Cc1ncc(-c2nc3cc(S(=O)(=O)N4CCCC4)ccc3n2C)cn1 | 6.27 | 0.802 |

| SMILES | Percent Effect [1] [%] | Percent Effect [2] [%] |
| --- | --- | --- |
| COc1ccc(CS(=O)(=O)CC(=O)NCC2CC2)cc1F | 3.98 | -12.5 |
| CC(C)C(=O)N1CCC2(CCCN(CCOc3ccccc3)C2)C1 (centres undefined) | 2.32 | 10.8 |
| O=C(CN1CCC(c2ccnn2CCO)CC1)NCC1CC1 | -6.54 | -19.2 |
| CCN(CC)C(=O)CCNC(=O)N1CCC(c2ccccc2)C1 (centres undefined) | -1.42 | -20.3 |
| Cc1cnc(N)c(C(=O)C2CCN(C(=O)c3ccccc3F)CC2)c1 | -1.9 | -8.93 |
| CC(C)NC(=O)c1ccc2c(c1)nc1n2CCN(C(C)C)C1 | -0.435 | -61.8 |
| Cc1csc2c(N3CCC(NCCCc4ccncc4)CC3)ncnc12 | 8.8 | -69.6 |
| COCC(=O)N1Cc2cnc(Cc3ccc(OC)cc3)nc2C1 | 2.73 | -8.2 |
| O=C1CO[C@@H]2CN(S(=O)(=O)c3ccccc3)C[C@H]2N1CC1CC1 | 5.5 | -3.47 |
| CCc1ncncc1C(=O)N1CCCN(Cc2ccc(C)cc2)CC1 | 7.33 | 16.1 |
| Cc1cc(C2CCCN(C(=O)c3cnn(C)c3)C2)ccn1 (centres undefined) | -6.03 | -7.91 |
| CC(Cn1cccn1)NC(=O)Nc1nnc(C2CC2)s1 (centres undefined) | -7.13 | 7.79 |
| CCS(=O)(=O)NC(C(=O)NC)c1ccc(F)c(F)c1 (centres undefined) | -0.436 | 10.3 |
| CN(C)c1cncc(C2CCN(C(=O)CO)CC2)n1 | 2.1 | 7.95 |
| CC(=O)N1CCN(C(=O)c2cnn(-c3ccccc3Cl)c2)CC1 | 4.65 | 14.3 |
| Cc1nc(CN2CCOC(CNc3cccnn3)C2)oc1C (centres undefined) | -4 | 0.662 |
| Cn1ccnc1COc1ccc(CN2CCN(CCO)CC2)cc1 | -5.49 | -50.7 |
| COC[C@]12COC[C@H]1CN(Cc1cc(OC)cc(OC)c1)C2 | -1.51 | -6.3 |
| Cc1cc(C(=O)NCc2cccnc2OC(C)C)no1 | -2.27 | 26.9 |
| Cc1csc2ncc(-c3ccnc(N4CCN(C)CC4)n3)c(=O)n12 | 1.78 | -20.6 |
| OCC1CCCCN1c1ccc(-c2nc(-c3ccccc3F)no2)cn1 (centres undefined) | -6.87 | -36.1 |
| COc1cccc(C2CCCN2C(=O)c2cc3c([nH]c2=O)CCC3)c1 (centres undefined) | 1.28 | -5.59 |
| Cc1cc(NC(=O)CN2CCOC(Cn3cccn3)C2)n(C)n1 (centres undefined) | -3.92 | -12.8 |
| O=C(N1CCCCC1)N1CCN(CC(O)c2ccc(F)cc2)CC1 (centres undefined) | -2.17 | 31.9 |
| CCc1csc(C2CCCN(C(=O)c3ccc(OC)nn3)C2)n1 (centres undefined) | -3.92 | 14.7 |
| COCC1CN(C(=O)c2ccoc2C)Cc2nccn2C1 (centres undefined) | 4.54 | -11.3 |

| SMILES | Percent Effect [1] [%] | Percent Effect [2] [%] |
| --- | --- | --- |
| COc1ccc(C)cc1CN1CCCC1Cn1nc(C)nc1C (centres undefined) | -7.82 | -25.1 |
| CNC(=O)CN1CCCC12CCN(C(=O)c1ccsc1)CC2 | 0.137 | -0.413 |
| Cc1ccccc1CC1(CO)CCCN(c2ncccc2C#N)C1 (centres undefined) | 3.07 | -4.79 |
| FC(F)(F)C1CCc2nnc(CNCc3ccsc3)n2C1 (centres undefined) | -0.0705 | 3.92 |
| Cc1c(I)cccc1C(=O)NCC1(CO)CC1 | 0.747 | 0.906 |
| Cc1cnc(N2C[C@H]3C[C@H](C(=O)N(C)C)[C@@H](C2)O3)nc1 | 2.79 | -23.4 |
| CN(C)S(=O)(=O)N1CCN(c2nccc(C(F)(F)F)n2)CC1 | -6.64 | -2.87 |
| Cc1cnn(CC2CN(Cc3cccc(C(=O)N(C)C)c3)CCO2)c1 (centres undefined) | 2.43 | -24.4 |
| CCOCC1CN(Cc2ccoc2)Cc2ncn(CC3CC3)c21 (centres undefined) | 0.605 | -8.58 |
| Cn1cc(C(=O)NCC2CCN(C(=O)NCC(F)(F)F)CC2)cn1 | 2.43 | -39.4 |
| CCc1nc(CN2CCCN(c3ncnc4ccccc34)CC2)no1 | 13.7 | -69.3 |
| COC(=O)N1CCc2ccc(NC(=O)c3cn(C)nn3)cc2C1 | -0.627 | -90 |
| O=C(c1cccs1)N1CCC(Cn2nc(-c3ccco3)ccc2=O)CC1 | -3.23 | 5.24 |
| Cn1cc(NC(=O)N2CCC(CN3CCCC3)CC2)ccc1=O | -3.79 | -22.6 |
| Cc1ccc(CN2CCCn3nnc(COCC4CC4)c3C2)s1 | -4.16 | 0.0593 |
| Cn1c(Nc2cn[nH]c2)c(C#N)c(=O)n(C)c1=O | -0.24 | -19.1 |
| c1ccc(C2CCCN2Cc2nnnn2C2CC2)cc1 (centres undefined) | -2.81 | -5.38 |
| CCOc1cc(C)nc(N2CCN(C(=O)CC)CC2)n1 | 0.408 | 12.8 |
| CN(C)[C@@H]1CCN(C(=O)NC2CCCC2)[C@H]1Cc1cnn(C)c1 | -2.75 | -11.7 |
| CC(CN1CCOCC1)NCC1CCN(c2cnn(C)c(=O)c2)CC1 (centres undefined) | 2.84 | -6.71 |
| CC(C)Cc1cc(C(=O)N2CCCC(n3cncn3)C2)[nH]n1 (centres undefined) | -3.97 | 2.44 |
| CC(=O)N1[C@@H](C(=O)NCC2CC2)C[C@@H]2CN(Cc3ccco3)C[C@@H]21 | 0.523 | -11.8 |
| CN1CCCc2cc(NC(=O)N3CCOC(C(N)=O)C3)ccc21 (centres undefined) | -0.684 | -77.6 |
| O=C(NCCc1ccn(-c2ccccc2)n1)N1CCC1 | 1.53 | -11.7 |
| Fc1ccc(CN2CCCC(Cn3cncn3)C2)c2ncccc12 (centres undefined) | 14.3 | -38.7 |
| CN(C)S(=O)(=O)N1CCC2(COCc3cnc(-c4ccccc4)nc32)C1 (centres undefined) | -4.48 | -12.6 |

| SMILES | Percent Effect [1] [%] | Percent Effect [2] [%] |
| --- | --- | --- |
| CCOCCn1nc(C)cc1C(=O)N1CCOCC(CO)C1 (centres undefined) | -1.08 | -28 |
| CCSCCNC(=O)C(c1cccc(C)c1)N(C)C (centres undefined) | 0.569 | -22.9 |
| CCN1CCN(Cc2ccnc(-c3cccnc3)n2)CC1 | -0.64 | -13.1 |
| CNC(=O)[C@@H]1C[C@H]2CN(Cc3ccco3)C[C@H]2N1C | 1.3 | -1.93 |
| N#Cc1ccc(OCCCN2CCc3cncnc3C2)cc1 | -3.6 | -20.7 |
| Cc1occc1CNC(=O)N(CCCO)C1CCc2ccccc21 (centres undefined) | -3.25 | 8.04 |
| CNc1cccc(C2CCCN(C(C)=O)C2)n1 (centres undefined) | 7.52 | 23.2 |
| CN1CCCc2cc(CNC(=O)c3ccc(NC4CC4)nc3)ccc21 | -3.1 | -12.6 |
| Cc1nnc(N2CCC(CNC(=O)OC(C)(C)C)CC2)c(C#N)c1C | -0.115 | 34.8 |
| O=C(CCc1cc2n(n1)CCN(Cc1ncc[nH]1)C2)N1CCCC1 | -0.827 | -2 |
| CC(Cn1ccnc1)NC(=O)NCCNC(=O)C(C)C (centres undefined) | 1.08 | 11.8 |
| O=C(c1ccncn1)N1CCO[C@H]2[C@@H](OCc3cccnc3)CC[C@@H]21 | 5.42 | -37.5 |
| CCOC[C@H]1CC[C@H]2[C@H](CCN2C(=O)c2ccncc2F)O1 | 5.35 | -0.318 |
| CS(=O)(=O)Cc1cccc(C(=O)N2CCCC(n3cccn3)C2)c1 (centres undefined) | -2.52 | -47.9 |
| c1nc(CCC2CCCN2)cc(N2CCCOCC2)n1 (centres undefined) | -5.88 | -10.1 |
| CC(C)NC(=O)NCCCc1cc(N)n(-c2ccccc2)n1 | -8.28 | -2.61 |
| CCn1c(Cn2cncn2)nnc1C1CCN(Cc2ccc(C)o2)CC1 | -3.48 | 18.7 |
| NC(=O)c1ccc2c(c1)nc1n2CCN(Cc2ccccc2)C1 | 3.29 | -9.11 |
| CN(C)[C@@H]1CCN(c2ncccn2)[C@H]1Cc1ccncc1 | 0.268 | -22.4 |
| COc1c(C2CCCN2C(=O)c2ccc(Cl)o2)c(C)nn1C (centres undefined) | -4.35 | 9.5 |
| O=S(=O)(CCN1CCOC(Cn2cncn2)C1)c1ccccc1 (centres undefined) | -2.75 | -7.21 |
| CN(C)C(=O)CNC(=O)Nc1cccc(Cl)c1SC(F)F | 4.9 | -5.26 |
| O=C(NCc1ccccc1)[C@H]1C[C@@H]2CN(S(=O)(=O)C3CC3)C[C@H]1O2 | 6.82 | 2.32 |
| CN(C)C(=O)CN1C[C@@H]2CC[C@H](C1)N(C(=O)CCn1cncn1)C2 | 1.04 | -6.26 |
